Results as given in PubChem BioAssay AID686978 (National Center for Advancing Translational Sciences (NCATS), 2013).
In all, about 420,000 compounds went through this assay and about 64,000 (15%) were called active. About 27% were inconclusive and are not listed. Calls come from the whole dose curve; as a rule, active = well fitted inhibition curve with a large enough effect; inconclusive = small, poorly fitted or top-dose-only effect; inactive = flat fitted curve, though single readings scatter. These entries were drawn from the full list. Entries that show only a call come without a potency.

Assay: qHTS for Inhibitors of human tyrosyl-DNA phosphodiesterase 1 (TDP1): qHTS in cells in absence of CPT; note: nearly all actives have a fitted effect of over 55% in size
Conditions: DT40 Tdp1-/- hTDP1 cells, no CPT, ATP luminescence, 48 h; activity change, negative = growth inhibition: at 46.2 µM (top of the series)
Summary of the method: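 Readout: luminescence from CellTiter-Glo after 30 min in the dark at RT. Cells: DT40 Tdp1-/- with stable hTDP1, 400/well. Exposure: compounds alone, ≥48 hr, 37 °C.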
Potency is the fitted concentration of half-maximal effect.

Compound | Potency
Cc1csc(Nc2ccc(Cl)cc2)[n+]1-c1ccc(Cl)cc1 | 25.9 µM (active)
CCN(CC)S(=O)(=O)c1ccc2c(c1)N(CC(=O)NCc1ccccc1)C(=O)CS2 | inactive
CCOC(=O)N1CCN(C(=O)CSc2nnc(-c3c[nH]c4ccccc34)n2CCOC)CC1 | 20.6 µM (active)
COc1ccc(Cl)cc1NC(=O)NCC1CCN(Cc2ccccc2F)CC1 | inactive
CSc1ccc(S(=O)(=O)NC2CCCCC2)cc1 | inactive
COc1cc(OC)cc(C(=O)Nc2ccc(S(=O)(=O)Nc3cc(C)on3)cc2)c1 | inactive
CC(=O)c1cccc(NC(=O)Nc2ccc(C)cc2)c1 | inactive
C(=N/Nc1cc(N2CCOCC2)nc(N2CCOCC2)n1)/c1ccccc1 | 20.6 µM (active)
O=C(C(Cl)Cl)N1CCN(c2ccccn2)CC1 | inactive
Cc1ccc2oc(C(=O)Nc3ccc(S(=O)(=O)N4CCCCCC4)cc3)cc(=O)c2c1 | inactive
COc1ccc(/C=C2/C(=O)N(c3ccccc3)N=C2C)c(OC)c1 | inactive
COc1ccc(CCNC(=O)CN2C(=O)CCSc3ccccc32)c(OC)c1 | inactive
CCCc1nc2oc3c(=O)[nH]cnc3c2c2c1COC(C)(C)C2 | inactive
O=C(COC(=O)Cc1ccc(Br)cc1)Nc1ccc(N2CCOCC2)cc1 | inactive
O=C(C[C@@H]1C/C=C\CCC(=O)OC[C@@H]2CCCN2C1=O)NCCO | inactive
Cc1c(Cl)cccc1NC(=S)N(Cc1ccccc1)Cc1cccnc1 | inactive
COc1ccc(C)cc1N(CC(=O)N1CCCC1)S(=O)(=O)c1ccccc1 | inactive
c1csc(-c2cn3c(n2)SCC3)c1 | inactive
COc1ccc(S(=O)(=O)Nc2cc(C)on2)cc1NC(C)=O | inactive
Cc1ccc(S(=O)(=O)N2C3C=CC(C3)C2C(=O)O)cc1 (stereo unspecified) | inactive
Oc1ccc(-c2nncn2-c2ccccc2)cc1 | inactive
O=[N+]([O-])c1cccc(S(=O)(=O)NCc2ccccn2)c1 | inactive

Compound | Potency
CCOC(=O)C1=C(CN2CCCCCC2)NC(=O)NC1c1cccc([N+](=O)[O-])c1 (stereo unspecified) | 20.6 µM (active)
CCCn1c(=S)[nH]c2ccc(C(F)(F)F)cc21 | inactive
O=C(NC(=S)Nc1ccc(NC(=O)c2cccs2)cc1)c1ccc([N+](=O)[O-])cc1 | inactive
NC(CSC12CC3CC(CC(C3)C1)C2)C(=O)O (stereo unspecified) | inactive
Cc1ccc(NC(=O)COc2ccc(/C=N\NC(=O)c3cccnc3)cc2)cc1C | inactive
COc1ccccc1-n1cnc2cc(C(=O)NCC3CCCO3)ccc21 (stereo unspecified) | inactive
COc1ccc(CCn2ccc(O)c(Cc3ccc(Cl)cc3Cl)c2=O)cc1OC | inactive
O=S(=O)(c1ccc2nc(N3CCN(c4cccc(Cl)c4)CC3)ccc2c1)N1CCCCC1 | inactive
CCN(C(=O)Cn1c(=O)nc(-c2ccccc2)c2cc(Cl)ccc21)c1cccc(C)c1 | inactive
CC(=O)Nc1cncc(-c2ccccc2CO)n1 | inactive
CCc1nnc(NC(=O)c2cccc(S(=O)(=O)N(C)c3ccc(OC)cc3)c2)s1 | inactive
CCCCn1c(N)c(N(CC(C)C)C(=O)c2cccc(S(=O)(=O)N3CCN(C(C)=O)CC3)c2)c(=O)[nH]c1=O | inactive
C/C(=N/NC(=O)CCc1ccccc1)c1ccco1 | inactive
CCOC(=O)C1C(=O)OC2(CCCC2)C1C(=O)OCC (stereo unspecified) | inactive
CCN(CC)Cc1c(C(=O)OC)nnn1-c1nonc1N | inactive
Cc1ccc(S(=O)(=O)N2CCN(C(=O)COC(=O)/C=C/c3cccc(Cl)c3)CC2)c(C)c1 | 23.1 µM (active)
CCCNC(=O)C1(C)CCN1C(=O)C1(c2ccccc2)CC1 (stereo unspecified) | inactive
CCOC(=O)c1[nH]c2ccccc2c1N=C(C)N(CC)CC | inactive
COc1ccc(C(=O)NC2CC2)cc1OC1CCN(C/C=C/c2ccccc2)CC1 | 23.1 µM (active)
COc1ccccc1NC(=O)CC(NCCN(C)C)C(=O)O (stereo unspecified) | inactive
COc1cccc(NC(=O)CSc2nnc(-c3cccnc3)o2)c1 | inactive
CC(OC(=O)c1ccc2ccccc2n1)C(=O)c1ccccc1 (stereo unspecified) | inactive

Compound | Potency
Cc1nnc2n1N=C(c1ccccc1)CS2 | inactive
CCCS(=O)(=O)N1CCN=C1SCc1cccc(F)c1 | inactive
COc1cc(CNC(=O)c2cc3n(n2)CCCN(Cc2cccc(F)c2)C3=O)cc(OC)c1OC | 20.6 µM (active)
CCOc1ccc(C(=O)NC(C(=O)NCc2ccccn2)C(C)C)cc1 (stereo unspecified) | inactive
CCCCn1c(N)c(N(CCC(C)C)C(=O)CC2OC(=O)c3ccccc32)c(=O)[nH]c1=O (stereo unspecified) | inactive
CCc1nc2ccc(C(=O)N3CCN(S(=O)(=O)CC)CC3)cn2c1N(C=O)CCC(C)C | inactive
COc1cccc(-c2cc(NC(C)=O)c3ncc(-c4cccc(C(C)=O)c4)n3c2)c1 | 23.1 µM (active)
CCN1CCN(CCCNC(=O)c2ccc3c(c2)sc2nc(-c4ccc(OC)cc4)cn23)CC1 | 1.3 µM (active)
O=C(CCNS(=O)(=O)c1ccc(Br)s1)NCc1ccccc1Cl | inactive
CSCCC(Nc1ccc(S(=O)(=O)N2CCOCC2)cc1[N+](=O)[O-])C(=O)OCC(=O)N(C(C)C)C(C)C (stereo unspecified) | inactive
Cc1nccn1CCC1CCCCN1C(=O)CCc1nnc(-c2ccsc2)o1 (stereo unspecified) | inactive
O=C1C(=O)N(CCCO)C(c2ccccc2)/C1=C(\O)c1ccc(Br)cc1 (stereo unspecified) | inactive
CC=CCn1c(SCCCc2ccccc2)nc2c1c(=O)[nH]c(=O)n2C | 20.6 µM (active)
COc1ccc2c(c1OC)C(=O)OC2Nc1nc(-c2ccccc2)cs1 (stereo unspecified) | 1.84 µM (active)
COC(=O)c1ccc(CSc2ccc(S(=O)(=O)N3CCCCC3)cn2)cc1 | inactive
Cc1cccc(-n2ccnc2SCC(=O)Nc2cccc3ccccc23)c1C | 16.4 µM (active)
CN1CCN(c2ccc(S(=O)(=O)Nc3ccccc3)cc2[N+](=O)[O-])CC1 | 9.2 µM (active)
CCOc1cc(/C=N/O)ccc1OCc1ccccc1F | inactive
Cc1cc(C(=O)COC(=O)CCCN2C(=O)c3ccccc3C2=O)c(C)n1C | inactive
Clc1ccc(CN2CCCCCC2)cc1Cl | inactive
CCOc1ccc(N(CC(=O)NCc2ccc(OC)cc2)S(=O)(=O)c2c(C)noc2C)cc1 | inactive
COc1cc(SC)ccc1C(=O)NCCOc1ccccc1Cl | inactive

Compound | Potency
CCN(CC)S(=O)(=O)c1ccc(N2CC(C(=O)NCc3cccnc3)CC2=O)cc1 (stereo unspecified) | inactive
Cc1ccc(S(=O)(=O)CCC(=O)OCc2ccccc2)cc1 | inactive
CCOC(=O)N1CCN(C(=O)c2ccccc2SCC(=O)NCC2CCCCC2)CC1 | inactive
CCN(CC(=O)NC(C)C)C(=O)c1cc(S(=O)(=O)N2CCCCC2)ccc1N1CCCCC1 | inactive
Cc1ccc(S(=O)(=O)N2CCC(C(=O)OCC(=O)N3CC(=O)Nc4ccccc43)CC2)cc1 | inactive
Cc1ccc(NC(=O)C(Cc2ccccc2)NS(=O)(=O)c2ccc3c(c2)oc(=O)n3C)cc1C (stereo unspecified) | inactive
COc1ccccc1OC(C)C(=O)Nc1ccc(S(=O)(=O)Nc2nccs2)cc1 (stereo unspecified) | inactive
COc1ccccc1CNC(=O)[C@@H]1CCCN1C(=O)[C@@H]1Cc2ccccc2CN1C(=O)OC(C)(C)C | 16.4 µM (active)
COc1cc(C(CC(=O)NCCC(C)C)N2Cc3ccccc3C2=O)cc(OC)c1OC (stereo unspecified) | inactive
O=C1NC(=O)C(c2ccc(Cl)cc2)N1 (stereo unspecified) | inactive
COc1cccc(N2C(=O)CN(Cc3ccccc3)C2=S)c1 | inactive
CC(=O)Cn1cnc2c(cnn2-c2ccccc2)c1=O | inactive
Cc1cc(C)cc(NC(=O)C2CCCN(S(=O)(=O)c3ccc4[nH]c(=O)ccc4c3)C2)c1 (stereo unspecified) | inactive
O=C(CSc1nnc(CNC(=O)c2ccccc2)n1-c1ccc(F)cc1)Nc1ccccc1F | inactive
Cn1ccnc1SCC(=O)Nc1ccc2c(c1)OCCO2 | inactive
COc1ccc(N(C(=O)c2snc(C(N)=O)c2N)C(C(=O)NC2CCCC2)c2ccco2)cc1OC (stereo unspecified) | inactive
O=C(c1cccnc1)N(Cc1ccccc1)C(=O)c1cccnc1 | inactive
CN(C)c1ccc(/C=C2\NC(=S)N(Cc3ccccc3)C2=O)cc1 | 20.6 µM (active)
Cc1cccc(NC(=O)/C=C/c2ccc3c(c2)OCO3)n1 | 18.4 µM (active)
Cc1ccc(S(=O)(=O)N2CC(C)N(S(C)(=O)=O)C2)cc1 (stereo unspecified) | inactive
C=CCOc1c(CNn2cn[nH]c2=S)cccc1OC | inactive
CCN(CC)C(=O)Cn1cc(S(=O)(=O)CC(=O)NCc2ccc3c(c2)OCO3)c2ccccc21 | inactive

Compound | Potency
O=C(Nc1ncccc1O)c1ccc(C(=O)c2ccccc2)cc1 | 23.1 µM (active)
COc1ccc(C(=O)NC(=S)Nc2ccc(Cl)cn2)cc1OC | inactive
COc1ccc(F)cc1S(=O)(=O)NCC(c1ccc2c(c1)OCO2)N1CCN(C)CC1 (stereo unspecified) | inactive
Cc1ccc(C(=O)NNc2ncnc3ccccc23)cc1 | inactive
Cn1nnnc1SCCNCc1ccc(Cl)c(Cl)c1 | inactive
Cc1ccc(C(=O)N2CCc3cc(CNC(=O)c4ccc(Br)cc4)ccc32)cc1 | 14.6 µM (active)
COCCCN(C(=S)Nc1c(C)cc(C)cc1C)C(C)c1ccncc1 (stereo unspecified) | inactive
Nc1ccccc1/C=N\N=C/c1ccccc1N | inactive
COc1ccc(/C=C2\CCc3ccccc3C2=O)c(OC)c1OC | 20.6 µM (active)
O=[N+]([O-])c1ccc(O)c(/C=N/Nc2ccccc2[N+](=O)[O-])c1 | 18.4 µM (active)
COc1ccccc1NC(=O)CN1C(=O)c2ccccc2Sc2ccc(C(=O)N3CCCC3)cc21 | inactive
O=C(CN1CCOCC1)Nc1cc(Cl)ccc1Cl | inactive
CCCCn1c(=N)c(S(=O)(=O)c2ccccc2)cc2c(=O)n3cccc(C)c3nc21 | inactive
O=C(CC1Oc2ccccc2NC1=O)NCc1ccc(F)cc1 (stereo unspecified) | inactive
CN(Cc1ccccc1)C(=O)c1ccc(NC2=NC3CS(=O)(=O)CC3S2)cc1 (stereo unspecified) | inactive
COC(=O)c1ccc(/C=N\n2c(C)nnc2C)cc1 | inactive
O=C(CSc1nnc(Nc2ccccc2F)s1)NC1CCCC1 | inactive
CCc1ccc(-n2c(SCc3cc(=O)n4cc(Br)ccc4n3)nc3[nH]ncc3c2=O)cc1 | 20.6 µM (active)
